Source: PubChem BioAssay (NCI)
The panel holds about 83,000 compounds, 20% with a hit somewhere; the sample as a whole holds those more often.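 Growth was measured after 48 h exposure to one concentration of compound in 96-well plates. Values under 10 count as active.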 Unmarked numbers belong to inactive results. Calls of active or inactive are those of the source.

System: NCI-H23 lung
Experiment: NCI-60 one-dose screen, 48 h (100 = growth as untreated, 0 = no growth, -100 = all killed)
Details: 10 µM unless noted
Experimental: Growth inhibition of the NCI-H23 human Non-Small Cell Lung tumor cell line is measured as a screen for anti-cancer activity. Cells are grown in 96 well plates and exposed to the test compound for 48 hours. Compounds are tested at a single concentration, which is 10^-5 M for most compounds. The reported endpoint is percent growth (GI% or GIPRCNT), where numbers from 0 - 100% represent growth inhibition, and numbers from -100% - 0 represent cell death. For example, a value of 40 represents 60% growth inhibition. A value of 0 means no net growth occurred over the course of the experiment. A value of -40 indicates 40% of cells at the beginning of the experiment died by the end of the experiment. A value of -100 means all cells are dead at the end of the experiment.
NCI-60 Human Tumor Cell Lines Screen was performed using the standard one-dose NCI protocol, which is described in more detail at https://dtp.cancer.gov/discovery_development/nci-60/default.htm.
Compounds with GIPRCNT values below 10 were considered active. Activity score was based on GIPRCNT using the following formula: […]
Score is 0 for GIPRCNT values of 100 or above, 50 for GIPRCNT values of 0, and 100 for GIPRCNT values of -100.

SMILES | growth
C[C@]12CC[C@@H]3c4cc(OC(F)F)c(OS(N)(=O)=O)cc4CC[C@H]3[C@@H]1CC[C@@H]2OS(N)(=O)=O | 36.2%
BrCCCc1n(Cc2ccc3ccccc3c2)c2ccccc2[n+]1Cc1ccc2ccccc2c1 | -81.3% (active)
O=C1CN(CCN2CC(=O)N(Cc3ccccc3)C(=O)C2)CC(=O)N1Cc1ccccc1 | 97.7%
CCCCNc1nc(NN2C(=O)c3cccc4cccc(c34)C2=O)nc(-n2cnc3ccccc32)n1 | 88.7%
Cc1cc(=O)[nH]c(=O)n1Cc1cn(-c2c3ccccc3nc3ccccc23)nn1 | 94%
COc1ccc(/C=C/c2c(C(=O)/C=C/c3ccc(C(F)(F)F)cc3)c(C)nc3ccccc23)cc1 | -23% (active)
CCN1C(=O)N(CC)C2Nn3c(s/c(=C4\C(=O)N(CCC(C)C)c5ccccc54)c3=O)=NC21 (stereo not given) | 87.8%
O=C(Nc1ccc(OS(=O)(=O)c2ccc(F)cc2)cc1)c1ccc(Cl)cc1 | 94%
COC1=C(C)C(=O)c2c(c(CCCl)c3n2CCC3O)C1=O (stereo not given) | -16.8% (active)
C#C[C@]1(O)CC[C@H]2[C@@H]3CC=C4c5sc(Nc6ccccc6)nc5CC[C@]4(C)[C@H]3CC[C@@]21C | 39.1%
COc1c(C2CC(=O)Nc3c2c(C)nn3-c2nc3ccccc3[nH]2)cc2c(c1OC)OCO2 (stereo not given) | 48.2%
CCCCCCN1C(=O)/C(=c2\sc3n(c2=O)C2C(NN=3)N(CC)C(=O)N2CC)c2ccccc21 (stereo not given) | 25.6%
CCCCC[C@H](O)C/C=C1/C(=O)C=C[C@@H]1C/C=C\CCCC(=O)O | 74.6%
CCN(CC)c1ccc(C2=NN(C(C)=O)C(c3cc(OC)c(OC)c(OC)c3)C2)cc1 (stereo not given) | 23.5%
CCc1cccc2c3c(sc12)C(c1ccc(Cl)cc1)C(C#N)=C(N)O3 (stereo not given) | 22.5%
NCCNc1nc2ccccc2c2c(=O)c3cc(F)ccc3sc12 | 84.9%
c1ccc2c(-c3nc(-c4c[nH]c5ccncc45)cs3)c[nH]c2c1 | 74.4%
Brc1c[n+](Cc2ccc3ccccc3c2)cn1Cc1ccc2ccccc2c1 | 9.7% (active)
COc1cc(CCCO)c(OC)c(OC)c1OC | 104%
O=c1ccc(N=Nc2ccccc2)ccc1Cl | 16.4%

SMILES | growth
Cc1cc(=O)oc2cc(OC(=O)N3CCN(C)CC3)ccc12 | 99.6%
O=C(Nc1ccc(F)cc1F)c1cc(F)ccc1O | -6.29% (active)
Cc1nc(/N=C(\N)NC(=O)Nc2ccccc2Cl)sc1C | 42.6%
COc1ccc(CNC(=O)[C@H](O)[C@@H](N)Cc2ccccc2)cc1 | 99.9%
O=C(CSc1nc2ccccc2[nH]1)Nc1cccc(Cl)c1 | 98.4%
Cc1ccc(-c2nc(N3CCN(CC(=O)Nc4ccc(Cl)c(C(F)(F)F)c4)CC3)c3ccccc3n2)cc1 | 92.5%
COc1ccc2[nH]c(-c3ccccc3)c(/C=C(\C#N)S(=O)(=O)c3ccccc3)c2c1 | 60%
CC1Cc2ccccc2N1NC(=O)c1ccc(Cl)c(S(N)(=O)=O)c1 (stereo not given) | 96.8%
OC(COc1ccccc1)CN1CCN(c2ccc(Cl)cc2)CC1 (stereo not given) | 95%
Fc1cc(-c2nnc3sc(-c4ccc(Cl)cc4Cl)nn23)c(Cl)cc1Cl | 83%
COc1cc(/C=C/c2c(C(C)=O)c(C)nc3ccccc23)cc(OC)c1OC | 52.8%
CC(=O)c1ccc(Nc2nc(C(C)=O)c(C)s2)cc1 | 96%
Cc1nc2cnc(N)c(C#Cc3cncc(C(=O)Nc4ccc(CN5CCN(C)CC5)c(C(F)(F)F)c4)c3)c2nc1C | -9.47% (active)
COc1ccc(C(=O)C(C)C)c2ccccc12 | 101%
COc1ccc(C(Cc2ccccc2)NCCN2CCOCC2)cc1 (stereo not given) | 100%
O=C(CCN1C(=O)/C(=C/c2ccc(O)cc2)SC1=S)Nc1ccc(Cl)cc1 | 91.3%
NCCCNc1nc2ccccc2c2c(=O)c3cc(F)cc(Cl)c3sc12 | 95.5%
N#CC1=C(N)Oc2c(sc3c(Br)cccc23)C1c1ccc([N+](=O)[O-])cc1 (stereo not given) | 11.7%
CNCCCNc1nc2ccccc2c2c(=O)c3cc(OC)ccc3sc12 | 79.6%
CN1CCN(CC(=O)N2c3cccc4cccc(c34)N(C(=O)CN3CCN(C)CC3)C2c2cn(-c3ccccc3)nc2-c2cccc([N+](=O)[O-])c2)CC1 | 1.14% (active)
